Screening data from PubChem.
Rows were chosen to be rich in hits. Some 12% of all compounds tested hit in one or more screens of this group.
BAZ2B block = blocks human BAZ2B | Q9UIF8 | AlphaScreen BAZ2B-H3K14Ac peptide displacement | Potency, µM (titrated, usually from 114 µM), for the others: top-dose activity change, negative = inhibition, hits mostly inhibitors | actives 4.4% (n = 360,000) | AID 504333; also: % is scaled to controls: 0 for no effect and ±100 for the full control effect; nearly all actives have a fitted effect of over 60% in size
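AlphaScreen displacement of biotin-H3(5-23)K14Ac peptide (50 nM final) from BAZ2B (50 nM final) in PBS pH 7.4, 0.01% Tween-20; complex preformed 30 min RT, then compounds (top 110 uM) 30 min RT, beads 20 min dark.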
G9a block = inhibitors of human histone lysine methyltransferase G9a; Q96KQ7; G9a H3K9 monomethylation, AlphaScreen, 2 h; Potency, µM (highest dose often 102 µM), for the others: at the top dose activity, negative = inhibition, actives largely listed as inhibitors; actives 8.8% (n = 350,000); also: % is scaled to controls: 0 for no effect and ±100 for the full control effect; nearly all actives have a fitted effect of over 75% in size
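G9a (20 nM) was preincubated 15 min with compound, then reacted 2 h at room temperature with 500 nM biotin-H3K9 peptide and 20 µM SAM. Monomethyl-H3K9 detected by AlphaScreen using anti-H3K9me1 antibody.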
JMJD2A Tudor = blocks the human JMJD2A Tudor domain; O75164; AlphaScreen JMJD2A-Tudor / H3K4me3 peptide binding; Potency, µM (highest dose often 114 µM), inactives show at the highest dose activity change, negative = inhibition, actives largely listed as inhibitors; actives 4.4% (n = 390,000); AID 504339; also: % is scaled to controls: 0 for no effect and ±100 for the full control effect; nearly all actives have a fitted effect of over 50% in size
HP1b chromo inh = blocks HP1-beta chromodomain binding to methylated histone tails; actives 0.56% (n = 390,000); Potency, µM (top dose mostly 114 µM), for inactives: top-dose activity change, negative = inhibition, most hits filed as inhibitors; AlphaScreen HP1-beta / biotin-H3K9me3 peptide binding; P83916; AID 540317; also: nearly all actives have a fitted effect of over 70% in size
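AlphaScreen: HP1-beta (50 nM) preformed 30 min with biotin-H3(1-18)K9me3 peptide (50 nM) in PBS pH 7.4, 0.01% Tween-20. Compound added for 30 min at RT, then streptavidin donor/nickel chelate acceptor beads (10 ug/mL) for 30 min.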
Sfp inh = inhibitors of Bacillus subtilis Sfp phosphopantetheinyl transferase | Q9F4F7 | Biochemical Sfp PPTase activity, qHTS | Potency, µM, inactives show largest response in the series, negative = inhibition, usual class: inhibitors | actives 3.5% (n = 310,000) | AID 1490;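 also: the enzyme is Sfp with the accession as filed and its product quenches rhodamine fluorescence; 0% = enzyme reaction without inhibitor and -100% = no enzyme wells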
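Compounds were incubated with enzyme (final 15 nM) for 15 min at room temperature before substrate addition started the reaction. Fluorescence at 525 nm excitation, 598 nm emission was recorded immediately and after 30 minutes.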
Starred values were filed as active, the others as inactive; ? = inconclusive; . = no result given; ! = not active in a repeat; [ ] = remark or other dose. Calls follow the shape of the dose curve; as a rule, active = well fitted curve in the direction sought with a large enough effect; inconclusive = small, poorly fitted or top-dose-only effect, or another doubt; inactive = no such curve, though single readings can be large; an effect the other way counts as inactive or inconclusive. Potency is read from the fitted curve at half-maximal effect.

SMILES	BAZ2B block	G9a block	JMJD2A Tudor	HP1b chromo inh	Sfp inh
O=C(NCc1ccccc1)c1ccc(CSc2nc3cccnc3n2Cc2ccccc2F)cc1	22µM*	3.5µM*	5.6µM*	?	.
OC1(c2ccccc2)CN(c2ccccc2)C2=[N+]1CCS2 (centres undefined)	40µM*	-23%[59 µM]	-20%	1%	5%
CC(C)NC(=O)CSc1nnc(CNC(=O)OC(C)(C)C)n1C	-18%	-1%	-8%	36%	9%
O=[N+]([O-])c1cccnc1N1CCN(Cc2ccc3c(c2)OCO3)CC1	6%[0.457 µM]	?	?	?	-16%
COc1ccc(CN(CC(O)COc2cccc3[nH]cc(C)c23)C(C)(C)C)cc1 (centres undefined)	?	?	50µM*	?	6%
COc1ccc2nc(N)sc2c1	-1%	10%[12.7 µM]	-8%	25%	17%
C=C(C)C(=O)c1cccs1	.	.	.	.	-5%
COc1ccc(C2CC(=O)c3c(C)nc(N4CCN(Cc5ccccc5)CC4)nc3C2)cc1OC (centres undefined)	?	35µM*	?	-14%	-20%
COc1ccccc1OCC(=O)NCCS(=O)(=O)N1CCN(c2ccc(F)cc2)CC1	-5%	14%	-11%	50%	13%
Cn1c(=O)c2c(nc(N3CCOCC3)n2Cc2c(F)cccc2Cl)n(C)c1=O	-3%	10%	-4%	28%	6%
Cc1ccoc1C(=O)NCCNC(=O)c1occc1C	11%	-12%	-18%	18%	.
O=C(Nc1ccc(Br)cc1)c1ccccc1Br	3%	?	-4%	58%	1%
COc1ccccc1C(=O)NCC(c1ccco1)N1CCc2ccccc21 (centres undefined)	50µM*	50µM*	?	5%	.
CCN(CC)CCCOC(=O)C1(c2ccccc2)CCCC1	-19%	-50%[59 µM]	1%	13%	-18%
N#CCCCN1C(=O)C(O)(CC(=O)c2ccc3c(c2)OCCO3)c2ccccc21 (centres undefined)	8%	35µM*	-17%	17%	17%
COC(=O)c1ccccc1CSc1nsc(/C=C/N(C)C)c1C#N	45µM*	0%[2.33 µM]	50µM*	?	16µM*
Cc1cc(N(C)/N=C/c2ccccc2O)nc(-c2ccccc2O)n1	2%	?	1%	48%	0%
CCn1c(CSc2nc3ccccc3[nH]2)n[nH]c1=S	-3%	?	6.3µM*	11%	-3%
NC(=O)c1ccc(NC(=O)CS(=O)(=O)c2cn(CC(=O)N3CCCCC3)c3ccccc23)cc1	-17%	?	-1%	.	7%
O=C(N/N=C/c1ccc([N+](=O)[O-])cc1)c1cnccn1	-13%	.	?	20%	8%
CC(C)N1CCC(N2CCN(C3CCCC3)CC2CCO)CC1 (centres undefined)	-2%	.	5%[11.4 µM]	39%	4%
Fc1ccc(-c2nnc3sc(C4COc5ccccc5O4)nn23)cc1 (centres undefined)	-5%	-38%	-15%	6%	-8%
O=C(Nc1ccccc1)Nc1ncc([N+](=O)[O-])s1	?	45µM*	-31%	-1%[57 µM]	-6%
O=C(O)c1c[nH]c2cc(C(F)(F)F)ccc2c1=O	50µM*	39%[0.501 µM]	0%	14%	2%
S=C(NCc1ccc2[nH]c3c(c2c1)CCCC3)Nc1ccccc1Cl	35µM*	40µM*	50µM*	?	-10%
SMILES	BAZ2B block	G9a block	JMJD2A Tudor	HP1b chromo inh	Sfp inh
COc1ccc(NC(=S)NCCCN2CCCC2)cc1Cl	?	18µM*	-3%	2%	20µM*
CCOc1ccccc1C(O)C1=CC(=O)c2ccccc2C1=O (centres undefined)	.	.	25µM*	-21%	.
CC(Sc1nc(C2CC2)n(-c2ccccc2)n1)C(=O)c1c(N)n(C)c(=O)n(C)c1=O (centres undefined)	2%	24%	-2%	48%	18%
O=C(O)CCCC(=O)Nc1ccccc1C(=O)N1CCOCC1	7%	11%	-6%	6%	12%
COc1ccc(NC(=O)Cc2noc3ccc(C)cc23)cc1Cl	-18%	2%[59 µM]	-10%	29%	.
CCNCc1nc2cc(Cl)ccc2c(=O)[nH]1	-4%	?	-6%	40%	?
CCOC(=O)c1cnc2c(OC)cccc2c1N1CCN(c2ccccc2OC)CC1	?	?	?	-24%	79µM*
Nc1nc(-c2cc(-c3ccccc3)no2)cs1	9%	-4%	-7%	31%	7%
CC1(C)CC[C@]2(C)CC[C@@]3(C)C(=CCC4[C@@]5(C)CCC(O)C(C)(C)C5CC[C@@]43C)C2C1 (some centres undefined)	.	-12%[2.33 µM]	.	.	-1%
CON(C)S(=O)(=O)c1cccc(C(=O)Nc2ccc(S(=O)(=O)NC3=NCCCCC3)cc2)c1	8%	50µM*	-4%	11%	.
Cc1ccc(NC(=O)CN2C(=O)N/C(=C/c3ccccc3OCc3cccc(C(=O)O)c3)C2=O)cc1	18µM*	45µM*	28µM*	?	89µM*
COc1ccc(NC(=O)CN(C)C(=O)Cc2ccsc2)cc1	0%	12%[12.7 µM]	-2%	32%	13%
Cc1onc(-c2c(Cl)cccc2Cl)c1C(=O)NCc1cccs1	5%	-8%[59 µM]	16%	36%	-24%
CN(C(=O)CSc1nnc(-c2ccc(F)cc2)c2ccccc12)C1CCS(=O)(=O)C1 (centres undefined)	?	22µM*	-24%	21%	-14%
CC(=O)N1c2ccc3ccccc3c2C(C)CC12CCCCC2 (centres undefined)	12%	24%	8%	28%	-8%
CCC(=O)NCCCNc1nc2c(C)cccc2cc1C#N	0%	35µM*	-13%	11%	?
CC1NC(=S)N(C2CCCCC2)C1=O (centres undefined)	-1%	-27%	3%	38%	7%
C=CCn1c(-c2csc(-c3ccc(OC)c(OC)c3)n2)n[nH]c1=S	-8%	2.2µM*	7.9µM*	24%	16%
O=C(/C=C/c1ccc(N2CCCCC2)c([N+](=O)[O-])c1)c1ccc(S(=O)(=O)N2CCCC2)cc1	?	4.5µM*	-22%	?	4%
COc1ccccc1/C=C/C=N/N1CCN(c2ccccn2)CC1	50µM*	23%[0.501 µM]	?	?	-18%
O=Cc1cc(Cl)ccc1OCCN1CCC(Cc2ccccc2)CC1	?	25µM*	20µM*	?	-24%
O=C(Nc1ccc(S(=O)(=O)NCc2cccnc2)cc1)c1ccco1	8%	19%	-5%	30%	-1%
Nc1ccc2nn(-c3ccc(F)cc3)nc2c1	0%	28%	29%	38%	2%
COc1ccc(CN(CC2CCCO2)S(=O)(=O)c2ccc(C(=O)O)cc2)cc1OC (centres undefined)	-6%	56µM*	-7%	45%	1%
